# Sampled rows, rich in hits. Any-hit rate of the full collection: about 7.5%.
# B2AR arrestin = beta2AR (human) beta-arrestin recruitment activity. P07550. beta-arrestin recruitment to beta2AR, cell-based reporter. Potency, µM (series often up to 46.1 µM), most hits filed as activators. 330,000 compounds, 0.02% hits. AID 492947; note: nearly all actives have a fitted effect of over 65% in size
# TSHR antagonist = antagonists of human thyroid stimulating hormone receptor. activity change, negative = inhibition, % at 11.5 µM. 330,000 compounds, 0.2% hits. TSHR-expressing cells, TSH-stimulated cAMP HTRF, 2 h; hits give low values. P16473;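 active = activity change below a set negative limit, meaning inhibition stronger than a set level, cut at about -70% in these data; inconclusive = activity change between two set negative limits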
#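 Read-out is FRET at 665 nm (cryptate excitation 337 nm) from a cryptate-tagged anti-cAMP antibody, competed by cell cAMP against cAMP-d2. Compounds are tested on freshly harvested TSHR cells challenged with 4nM TSH (EC80) for 2 hours at 37 deg C.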
# VP16 counter = Gal4-VP16 reporter inhibition counter-screen; Drosophila S2 Gal4-VP16 UAS-luciferase, luminescence, 20 h; Potency, µM (highest dose often 53.6 µM), usual class: inhibitors; 310,000 compounds, 3.5% hits; AID 2546;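 note: Gal4-VP16 expression switched on by copper sulfate through the metallothionein promoter; nearly all actives have a fitted effect of over 50% in size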
# ELG1 DNA repair = inhibitors of ELG1-dependent DNA repair in HEK293T cells | HEK293T ELG1-luciferase reporter, luminescence, 16 h; DNA damage induced by 5-fluorouridine | Potency, µM (top dose mostly 46.1 µM), usual class: inhibitors | 330,000 compounds, 2.3% hits; note: nearly all actives have a fitted effect of over 55% in size
#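 In this reporter screen, reduction of luminescence relative to DMSO vehicle indicated activity. Compounds and 5-fluorouridine were added together to 2,000 cells per well, incubated for 16 hr at 37 °C, then developed with ONE-Glo.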
# RORgamma inh = blocks mouse ROR gamma transcriptional activity; P51450; Drosophila S2 Gal4-RORgamma UAS-luciferase reporter, 20 h; Potency, µM (titrated, usually from 53.6 µM), hits mostly inhibitors; 310,000 compounds, 5.4% hits; AID 2551; note: nearly all actives have a fitted effect of over 60% in size
# Target sequence (P51450 whole entry, looked up, the tested form may be a part): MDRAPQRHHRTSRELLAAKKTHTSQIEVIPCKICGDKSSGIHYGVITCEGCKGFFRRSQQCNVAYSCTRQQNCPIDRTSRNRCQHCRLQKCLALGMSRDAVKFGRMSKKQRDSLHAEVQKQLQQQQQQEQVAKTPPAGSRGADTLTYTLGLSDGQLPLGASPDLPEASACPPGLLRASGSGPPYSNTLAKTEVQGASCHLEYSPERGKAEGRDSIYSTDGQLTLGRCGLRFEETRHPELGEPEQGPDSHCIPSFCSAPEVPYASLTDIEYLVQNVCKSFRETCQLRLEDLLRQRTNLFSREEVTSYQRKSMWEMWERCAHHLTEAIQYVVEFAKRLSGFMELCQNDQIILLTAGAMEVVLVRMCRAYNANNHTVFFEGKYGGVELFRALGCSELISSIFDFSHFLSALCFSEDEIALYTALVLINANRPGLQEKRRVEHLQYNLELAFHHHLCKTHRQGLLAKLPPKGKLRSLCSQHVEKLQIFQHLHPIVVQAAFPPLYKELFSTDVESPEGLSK
#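 Stable Schneider cell line, Gal4 DNA-binding domain fused to ROR gamma, UAS-luciferase. Cmpd 1 hr RT → CuSO4 700 uM final → 20 hr RT → luciferase reagent 10 min → luminescence.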
# ELG1 FLuc counter = luciferase inhibition in cell-free luciferin readout for ELG1 hits. shares compounds with ELG1 DNA repair. cell-free firefly luciferase luminescence counter-screen, ViewLux. Potency, µM (top dose mostly 46.1 µM), most hits filed as inhibitors. 350 compounds, 3% hits
# ELG1-Luc inh = inhibits ELG1-dependent DNA repair in HEK293T cells, confirmed; Potency, µM (titrated, usually from 46.1 µM), actives largely listed as inhibitors; AID 624248; HEK293T ELG1-luciferase levels, luminescence; cells co-treated with 5-fluorouridine; 670 compounds, 68% hits; shares compounds with ELG1 DNA repair; note: nearly all actives have a fitted effect of over 55% in size
# ELG1 MMS Luc = MMS-stimulated human ELG1 repair inhibition, confirmed | shares compounds with ELG1 DNA repair | HEK293T luciferase-tagged ELG1 level, MMS stimulated | Potency, µM (titrated, usually from 46.1 µM), usual class: inhibitors | 670 compounds, 53% hits | AID 624249; note: nearly all actives have a fitted effect of over 60% in size
# ELG1 5-FU = confirmation of ELG1 repair inhibitors: viability with 5FU. shares compounds with ELG1 DNA repair. cell viability with 5-FU, ELG1-dependent repair. Potency, µM (series often up to 46.1 µM), most hits filed as cytotoxic. 670 tested, under 10 active. AID 624250;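 note: ELG1-luc HEK293T cells cotreated with 5-fluorouridine at 10 µM final; viability measured 16 h after compound addition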
# ELG1 MMS viab = confirmation of ELG1 repair inhibitors: viability with MMS | 670 compounds, 33% hits | Cell viability with MMS, ELG1-dependent DNA repair | shares compounds with ELG1 DNA repair | Potency, µM (series often up to 46.1 µM), usual class: cytotoxic;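 note: ELG1-luc HEK293T cells co-treated with 10 µM MMS; viability read 16 h after compound addition; nearly all actives have a fitted effect of over 60% in size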
# Cell viab unstim = unstimulated viability counter-screen for ELG1 repair hits; shares compounds with ELG1 DNA repair; cell viability counter-screen, unstimulated, luminescence; Potency, µM (titrated, usually from 45.9 µM), usual class: cytotoxic; 900 compounds, 8% hits; AID 624252;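 note: compound exposure lasted 16 hours before reading; nearly all actives have a fitted effect of over 55% in size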
# FLuc biochem = counter-screen for ELG1 repair inhibitors: firefly luciferase inhibition; shares compounds with ELG1 DNA repair; purified firefly luciferase, luminescence counter-screen; Potency, µM (top dose mostly 57.5 µM), actives largely listed as inhibitors; AID 624253; 350 compounds, 10% hits
# Hits are given with their value; . = inactive; ? = inconclusive; / = no result given; [ ] = remark or other dose. Unless noted, calls come from the whole dose curve; as a rule, active = well fitted curve in the direction sought with a large enough effect; inconclusive = small, poorly fitted or top-dose-only effect, or another doubt; inactive = no such curve, though single readings can be large; an effect the other way counts as inactive or inconclusive.
SMILES,B2AR arrestin,TSHR antagonist,VP16 counter,ELG1 DNA repair,RORgamma inh,ELG1 FLuc counter,ELG1-Luc inh,ELG1 MMS Luc,ELG1 5-FU,ELG1 MMS viab,Cell viab unstim,FLuc biochem
Cc1ccc(NC(=O)CCc2nnc3ccc(N4CCC(C)CC4)nn23)nc1,.,.,.,2.9µM,.,/,4.4µM,.,?,.,?,/
COc1cccc(C(=O)CC(=O)C(=O)Nc2cc(OC)c(OC)c(OC)c2)c1,.,.,.,.,.,/,/,/,/,/,/,/
O=C(N/N=C/c1cc(Br)ccc1OC(=O)c1ccc(Br)cc1)c1ccncc1,.,.,5.01µM,4.11µM,2.82µM,/,?,15.8µM,.,?,.,/
Cc1nc(C(N)=O)c(N)n1CCc1ccccc1,.,.,.,.,.,/,/,/,/,/,/,/
O=C1CCCC(=NNC(=O)c2cc3ccccc3cc2O)C1,.,.,/,?,/,/,/,/,/,/,.,/
CC(Oc1ccccc1)C(=O)N1CCc2ccccc2C1 (stereo not given),.,.,.,.,.,/,/,/,/,/,/,/
CC1CC=CC2C1C(=O)N(Cc1ccccc1)C2c1ccc(-c2ccc(N(C)C)cc2)cc1F (stereo not given),/,/,.,/,.,/,/,/,/,/,/,/
COC(=O)c1ccc2c(=O)n(CCCCCC(=O)N3CCN(c4ccccc4)CC3)c(=O)[nH]c2c1,.,.,.,7.3µM,.,22µM,8.9µM,7.9µM,?,10µM,20µM,.
COc1cc(NC(=O)c2cc(-c3ccccc3)nc3c2cnn3C(C)C)cc(OC)c1OC,.,.,/,3.66µM,/,/,7.05µM,?,?,?,25µM,/
O=C(CNC(=O)c1cc(S(=O)(=O)N2CCCCC2)ccc1N1CCOCC1)Nc1ccc(F)c(F)c1,.,.,/,.,/,/,/,/,/,/,/,/
Cc1ccc(S(=O)(=O)n2c3ccccc3c3nnc(C(=O)c4ccccc4)nc32)cc1,/,/,.[10 µM],/,.[10 µM],/,/,/,/,/,/,/
Cc1ccc(/C=C/C(=O)Nc2ccc([N+](=O)[O-])cc2)o1,.,.,.,1.8µM,.,/,14µM,22µM,?,25µM,?,/
CN(C)c1ccc(-c2cc3ccccc3c(=O)o2)cc1,.,.,/,?,/,.,/,/,/,/,?,0.18µM
CC1CC(C)(C)NC(=S)N1CC(=O)N1CCN(Cc2ccccc2)CC1 (stereo not given),.,.,.,.,.,/,/,/,/,/,/,/
CCC(C)N(CC(=O)Nc1cccc(C)c1C)C(=O)CCl (stereo not given),.,.,.,4.6µM,.,/,14µM,1.6µM,?,7.1µM,28µM,/
CC(=O)c1c(N2CCN(Cc3ccccc3)CC2)nc(=S)n(Cc2ccccc2)c1C,.,.,?,.,.,/,/,/,/,/,/,/
O=C(NCc1cccnc1)c1ccc(NC(=O)c2ccc(Br)cc2)cc1,.,.,.,2.3µM,.,/,.,0.025µM,.,0.025µM,.,/
CC(=O)OC[C@H]1O[C@@H](O/N=C2/[C@H]3O[C@@H]3[C@@H](O)[C@H]3[C@H]2CCn2c(=O)n(-c4ccccc4)c(=O)n23)[C@H](OC(C)=O)[C@@H](OC(C)=O)[C@@H]1OC(C)=O,/,/,.[10 µM],/,.[10 µM],/,/,/,/,/,/,/
O=C(NNc1nc2c(F)cccc2s1)c1ccc(F)cc1,.,.,.,.,?,/,/,/,/,/,/,/
CN(C)c1ccc(/C=C/c2ccnc3ccc(F)cc23)cc1,/,/,/,/,/,.,/,/,/,/,.,0.18µM
O=C(Cc1cccc(NC(=O)C2CCN(C(=O)CCc3ccccc3)CC2)c1)Nc1cccc(C(=O)N2CCCC2)c1,.,.,/,?,/,/,/,/,/,/,/,/
CCCCCCCCCCCCCCCC(=O)N[C@@H](COP(=O)(O)O)C(=O)O,/,/,.,/,.,/,/,/,/,/,/,/
O=[N+]([O-])c1cc2c(c(CSc3nnc(Nc4ccccc4)s3)c1)OCOC2,.,.,.,4.6µM,.,/,?,1µM,.,0.79µM,?,/
CCOc1ccc(CCNC(=O)COC(=O)c2cccc(OC)c2O)cc1OCC,.,.,.,.,.,/,/,/,/,/,/,/
COc1ccc(CNC(=O)CCSc2nc(-c3ccc4c(c3)OCO4)cc(C(F)(F)F)n2)cc1,.,.,?,3.26µM,?,/,7.91µM,.,?,.,.,/
SMILES,B2AR arrestin,TSHR antagonist,VP16 counter,ELG1 DNA repair,RORgamma inh,ELG1 FLuc counter,ELG1-Luc inh,ELG1 MMS Luc,ELG1 5-FU,ELG1 MMS viab,Cell viab unstim,FLuc biochem
CCn1c(N2CCN(CC(=O)c3c[nH]c4ccccc34)CC2)nc2c1c(=O)[nH]c(=O)n2C,.,.,.,.,?,.,?,.,?,.,.,.
CN(C)c1ccc(/C=C2\C=Cc3ccccc32)c(F)c1,/,/,/,/,/,/,/,/,/,/,.,/
COc1cc2[nH]c(=O)n(CCCCCC(=O)N3CCN(c4ccccc4)CC3)c(=O)c2cc1OC,.,.,/,16µM,.[0.365 µM],?,13µM,16µM,.,?,?,.
Cn1c(=O)c2c(ncn2CC(=O)N2CCN(c3ccccc3F)CC2)n(C)c1=O,.,.,.,?,.,/,/,/,/,/,/,/
Cc1ccc2nc(NC(=O)C3=NN(c4ccccc4)C(=O)CC3)sc2c1,.,.,?,.,?,/,/,/,/,/,/,/
Cc1cc(N)c2ccccc2[n+]1CCCCCCCCCC[n+]1c(C)cc(N)c2ccccc21,/,.,?,/,?,/,/,/,/,/,/,/
COc1ccc(N2CCN(C(=O)C3CCCN(c4ncnc5c4nc4n5CCCCC4)C3)CC2)cc1 (stereo not given),.,.,.,3.7µM,.,.,10µM,?,?,.,?,.
COc1cc(/C=C(\C#N)C(=O)Nc2cccc(C(=O)O)c2)ccc1OCc1ccc(F)cc1,.,.,.,?,.,/,/,/,/,/,.,/
COc1cccc(-c2nc3c(c(SCC(=O)N4CCOCC4)n2)Cc2c(CO)cnc(C)c2O3)c1,.,.,.,4.6µM,.,.,3.2µM,14µM,?,?,?,.
COc1ccc(CCN(Cc2cccs2)S(=O)(=O)c2ccc(S(=O)(=O)N3CCCCCC3)cc2)cc1OC,.,.,.,2.9µM,.,/,?,4.4µM,.,7.1µM,.,/
CN1CCN(C2=Cc3ccccc3Sc3cc(F)c(Cl)cc32)CC1,.,.,?,.,?,/,/,/,/,/,/,/
COc1ccccc1-c1nc2c(c(SCC(=O)N3CCCCC3)n1)Cc1c(CO)cnc(C)c1O2,.,.,.,8.2µM,.,.,10µM,?,?,?,?,.

# Compound activity: PubChem, National Center for Advancing Translational Sciences (NCATS)
